The record followed here is PubChem BioAssay.

Structures are written as SMILES. The source made the active and inactive calls.

One experiment concerns the target Albumin (Bos taurus) (UniProt P02769). Put plainly: bovine serum albumin binders on microarray, profiling panel, artefact control for SMM control protein annotation, biochemical, small-molecule microarray, Alexa647 label, 635/667 nm fluorescence (AID 1118).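 Note: score merges 667 nm emission intensity and signal-to-noise per printed compound spot.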 To be noted: BSA-A647 binding, fluorescence 635 nm, higher = more signal.
Experiment [1] in a line: small-molecule microarray binders of probe aXIP, primary screen, biochemical, NeuroSMM set, 635/667 nm fluorescence (AID 1119).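 Note: probe is the protein aXip251-270 applied at 1 µg/mL to compound-printed slides; binding of probe to printed compounds measured as 667 nm fluorescence plus signal to noise.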 The settings on record: higher = more signal, called active from +8 up or from −8 down.
Experiment [2] can be described thus: small-molecule binders of probe aNOTCH3, primary screen, biochemical, small-molecule microarray, 635/667 nm fluorescence (AID 1120).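 Note: probe is a biotin-tagged antibody raised against NOTCH3 rather than NOTCH3 protein; score merges spot fluorescence near 667 nm with spot signal to noise.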 The settings on record: higher = more signal.
Experiment [3] in a line: small-molecule binders of probe aNOTCH2, primary screen, biochemical, small-molecule microarray, 635/667 nm fluorescence (AID 1121).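 Note: score merges feature fluorescence read at 667 nm with its signal to noise.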 To be noted: higher = more signal.
The target in experiment [4] is Carbonic anhydrase 2 (Homo sapiens) (UniProt P00918). In words: CAII small-molecule binders, profiling panel, biochemical, small-molecule microarray, Alexa647-labelled CAII (AID 1122). To be noted: CAII-A647 binding fluorescence, higher = more signal.
Experiment [5] in a line: COS7 lysate on small-molecule microarray, probe aHis, 635 nm (AID 1123).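 Note: z-score combines 667nm fluorescence intensity with signal-to-noise per printed compound spot.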 The settings on record: COS7 cell lysate, fluorescence, higher = more signal.
Experiment [6] is described as follows: compound binding in COS7 lysate, probe aLAP1, primary screen, cell lysate, small-molecule microarray (AID 1124).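 Note: lysate comes from COS7 cells expressing LAP1 and is applied at 0.3 µg/mL; score merges spot fluorescence near 667 nm with signal-to-noise over triplicate slides.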 To be noted: probe aLAP1, fluorescence, higher = more signal.
In another experiment the test system is Sam68 (KHDRBS1). Put plainly: Sam68 small-molecule binders, primary screen, biochemical, small-molecule microarray, 635 nm fluorescence (AID 1125).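 Note: score merges 667 nm channel intensity with signal to noise over triplicate slides.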 The settings on record: small-molecule microarray binding, higher = more signal.
For experiment [7], the system named is Chordin-like protein 2 (CHRDL2). In words: CHRDL2 small-molecule binders, primary screen, biochemical, small-molecule microarray, 635 nm fluorescence (AID 1126).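 Note: printed compound slides probed with Chrdl2 protein at 4 µg/mL for 1 h at 4 C; score merges 667 nm emission intensity with signal to noise over three replicate slides.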 The settings on record: small-molecule microarray binding, fluorescence 635 nm; higher = more signal.
In experiment [8] the target is Concanavalin-A (Canavalia ensiformis) (UniProt P02866). Put plainly: ConA small-molecule binders, primary screen, artefact control for SMM control protein annotation, biochemical, small-molecule microarray, Alexa647 label, 635 nm (AID 1127).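 Note: z combines 667 nm emission intensity with signal-to-noise across three replicate slides.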 To be noted: ConA-A647 binding fluorescence, higher = more signal.
A short description of experiment [9]: anti-His antibody binders, primary screen, artefact control for SMM control protein annotation, biochemical, small-molecule microarray, 635 nm fluorescence (AID 1128).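 Note: score merges feature fluorescence with signal-to-noise for each printed compound spot.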 The settings on record: anti-His Alexa647 antibody binding, higher = more signal.
Experiment [10] deals with Human papillomavirus type 1a E7 protein (residues 1-88). In words: HPV1a E7 small-molecule binders, primary screen, biochemical, small-molecule microarray, residues 1-88, 635 nm (AID 1129). The settings on record: small-molecule microarray binding, fluorescence 635 nm; higher = more signal.
Experiment [11] addresses Focal adhesion kinase 1 (Homo sapiens) (UniProt Q05397). Put plainly: small-molecule microarray binders of FAK, primary screen, biochemical, 635/667 nm fluorescence, BSA, DTT (AID 1130).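 Note: composite of spot emission at 667 nm and signal to noise over triplicate slides.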 The settings on record: PTK2 binding, 635 nm fluorescence, higher = more signal.
Experiment [12] deals with Fibrinogen (Alexa647-labelled). Put plainly: fibrinogen binders on compound microarrays, profiling panel, artefact control for SMM control-protein annotation, biochemical, small-molecule microarray, 635/667 nm fluorescence (AID 1131).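 Note: z-score merges 667 nm fluorescence with per-spot signal-to-noise over triplicate slides.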 The settings on record: fibrinogen-A647 binding fluorescence, higher = more signal.
In experiment [13] the target is Follistatin (Homo sapiens) (UniProt P19883). In words: follistatin binders on small-molecule microarrays, primary screen, biochemical, small-molecule microarray, 635/667 nm fluorescence (AID 1132). The settings on record: FST binding, 635 nm fluorescence, higher = more signal.
The target of experiment [14] is Fibroblast growth factor 2 (Homo sapiens) (UniProt P09038). In words: FGF2 binders on small-molecule microarrays, primary screen, biochemical, small-molecule microarray, 635/667 nm fluorescence (AID 1133). The settings on record: small-molecule microarray binding, FGF2, fluorescence 635/667; higher = more signal.
A short description of experiment [15]: mitochondrial membrane potential change in A549 cells, profiling panel, cell-based, JC-1 fluorescence, basal, 24 h, 100 nL (AID 1138).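 Note: A549 lung adenocarcinoma cells under basal conditions with no added stimulus; test concentration not given here.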 The settings on record: higher = more signal.
The test system of the next experiment is Lefty1. Put plainly: Lefty1 binders on small-molecule microarrays, primary screen, biochemical, small-molecule microarray, 635/667 nm fluorescence (AID 1139). To be noted: small-molecule microarray binding, fluorescence 635/667; higher = more signal.
Experiment [16] concerns wheat germ agglutinin (Triticum aestivum), Alexa647-labelled. Put plainly: wheat germ agglutinin binders on compound microarrays, profiling panel, artefact control for SMM control-protein annotation, biochemical, small-molecule microarray, 635/667 nm fluorescence (AID 1140).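 Note: score merges 667 nm feature emission with signal to noise over triplicate slides.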 To be noted: WGA-A647 binding, 635 nm fluorescence, higher = more signal.
Experiment [17] has as its target Luciferin 4-monooxygenase (Photinus pyralis) (UniProt P08659). Put plainly: firefly luciferase enzyme inhibitors, primary screen, biochemical, luminescence, purified enzyme, 2006 set (AID 1141).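 Note: cell-free assay with purified firefly luciferase at 100 ng per well in PBS; test concentration not given here.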 To be noted: SteadyGlo luminescence, 30 min, higher = more signal, called active from +8 up or from −8 down.

Sequence of Focal adhesion kinase 1 (Homo sapiens) (Q05397 whole entry, looked up): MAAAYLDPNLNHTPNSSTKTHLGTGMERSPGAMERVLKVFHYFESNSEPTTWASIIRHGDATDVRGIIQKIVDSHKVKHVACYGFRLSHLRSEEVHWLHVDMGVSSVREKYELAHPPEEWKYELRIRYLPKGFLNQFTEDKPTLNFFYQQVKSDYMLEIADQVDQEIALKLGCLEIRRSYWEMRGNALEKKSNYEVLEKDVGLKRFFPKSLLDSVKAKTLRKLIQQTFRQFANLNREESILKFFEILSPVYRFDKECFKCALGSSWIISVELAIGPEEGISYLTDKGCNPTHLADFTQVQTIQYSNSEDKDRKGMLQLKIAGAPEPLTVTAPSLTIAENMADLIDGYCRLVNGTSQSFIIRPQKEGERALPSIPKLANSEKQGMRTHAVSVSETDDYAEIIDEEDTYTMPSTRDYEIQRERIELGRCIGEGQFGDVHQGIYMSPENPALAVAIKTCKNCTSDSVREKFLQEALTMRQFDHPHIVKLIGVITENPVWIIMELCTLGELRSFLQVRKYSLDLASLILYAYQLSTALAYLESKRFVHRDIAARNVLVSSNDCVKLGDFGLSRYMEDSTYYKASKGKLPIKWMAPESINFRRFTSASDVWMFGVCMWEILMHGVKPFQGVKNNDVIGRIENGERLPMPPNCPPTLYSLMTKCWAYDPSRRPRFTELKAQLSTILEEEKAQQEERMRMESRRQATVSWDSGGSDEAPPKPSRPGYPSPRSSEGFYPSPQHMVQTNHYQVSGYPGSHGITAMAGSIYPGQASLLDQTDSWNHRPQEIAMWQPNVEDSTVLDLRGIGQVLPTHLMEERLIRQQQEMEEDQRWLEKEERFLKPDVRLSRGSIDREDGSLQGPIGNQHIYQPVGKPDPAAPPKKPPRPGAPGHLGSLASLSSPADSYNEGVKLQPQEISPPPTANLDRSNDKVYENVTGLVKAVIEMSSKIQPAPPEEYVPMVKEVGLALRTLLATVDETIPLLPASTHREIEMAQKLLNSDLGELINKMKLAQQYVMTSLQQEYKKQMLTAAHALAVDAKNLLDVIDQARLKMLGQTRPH
Sequence of Follistatin (Homo sapiens) (P19883 whole entry, looked up): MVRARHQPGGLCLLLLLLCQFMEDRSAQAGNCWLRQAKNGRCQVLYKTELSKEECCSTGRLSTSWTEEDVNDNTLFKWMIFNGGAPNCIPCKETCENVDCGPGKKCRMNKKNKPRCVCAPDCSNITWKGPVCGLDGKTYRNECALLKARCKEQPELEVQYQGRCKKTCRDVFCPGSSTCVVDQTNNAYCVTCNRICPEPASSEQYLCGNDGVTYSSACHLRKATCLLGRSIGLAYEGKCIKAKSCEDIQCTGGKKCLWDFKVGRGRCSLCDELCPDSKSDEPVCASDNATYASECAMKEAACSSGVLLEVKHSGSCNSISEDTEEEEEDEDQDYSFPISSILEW
Sequence of Albumin (Bos taurus) (P02769 whole entry, looked up): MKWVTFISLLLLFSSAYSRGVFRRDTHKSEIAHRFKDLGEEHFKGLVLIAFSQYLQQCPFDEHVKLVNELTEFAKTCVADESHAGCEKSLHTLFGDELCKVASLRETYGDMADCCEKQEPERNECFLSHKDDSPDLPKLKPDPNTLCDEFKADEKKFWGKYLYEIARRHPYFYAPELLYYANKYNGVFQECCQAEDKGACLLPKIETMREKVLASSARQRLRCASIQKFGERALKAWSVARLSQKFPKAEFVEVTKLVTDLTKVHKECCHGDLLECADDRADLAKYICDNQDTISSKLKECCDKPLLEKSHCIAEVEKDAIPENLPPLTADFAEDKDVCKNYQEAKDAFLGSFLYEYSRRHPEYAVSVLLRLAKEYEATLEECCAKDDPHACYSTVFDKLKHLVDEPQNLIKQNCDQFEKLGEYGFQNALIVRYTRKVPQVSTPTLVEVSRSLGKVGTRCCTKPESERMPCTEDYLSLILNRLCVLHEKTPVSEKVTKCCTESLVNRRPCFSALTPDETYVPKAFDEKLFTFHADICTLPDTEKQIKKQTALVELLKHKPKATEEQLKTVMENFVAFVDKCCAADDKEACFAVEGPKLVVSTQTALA
Sequence of Concanavalin-A (Canavalia ensiformis) (P02866 whole entry, looked up): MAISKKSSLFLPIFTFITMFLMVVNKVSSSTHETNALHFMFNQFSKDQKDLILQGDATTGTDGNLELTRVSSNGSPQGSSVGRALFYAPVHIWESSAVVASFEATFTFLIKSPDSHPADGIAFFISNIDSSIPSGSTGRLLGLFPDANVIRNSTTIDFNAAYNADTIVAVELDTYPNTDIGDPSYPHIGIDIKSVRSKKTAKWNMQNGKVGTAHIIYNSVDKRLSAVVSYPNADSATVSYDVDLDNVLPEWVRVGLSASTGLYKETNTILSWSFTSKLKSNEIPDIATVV
Sequence of Luciferin 4-monooxygenase (Photinus pyralis) (P08659 whole entry, looked up): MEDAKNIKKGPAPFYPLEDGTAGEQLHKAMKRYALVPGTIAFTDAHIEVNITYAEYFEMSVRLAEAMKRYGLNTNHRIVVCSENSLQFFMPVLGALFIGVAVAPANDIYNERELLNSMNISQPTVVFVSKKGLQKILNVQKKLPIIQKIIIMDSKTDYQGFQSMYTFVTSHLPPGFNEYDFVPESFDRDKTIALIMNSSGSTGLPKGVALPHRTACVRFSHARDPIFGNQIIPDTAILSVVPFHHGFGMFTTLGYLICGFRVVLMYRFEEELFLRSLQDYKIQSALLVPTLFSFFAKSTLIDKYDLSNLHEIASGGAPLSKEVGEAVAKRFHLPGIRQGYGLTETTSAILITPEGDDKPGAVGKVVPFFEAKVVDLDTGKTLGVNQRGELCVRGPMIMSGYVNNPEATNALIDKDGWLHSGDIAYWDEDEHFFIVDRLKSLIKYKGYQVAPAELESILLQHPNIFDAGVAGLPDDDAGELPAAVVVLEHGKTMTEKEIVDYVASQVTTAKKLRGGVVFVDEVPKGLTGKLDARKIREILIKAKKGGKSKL
Sequence of Fibroblast growth factor 2 (Homo sapiens) (P09038 whole entry, looked up): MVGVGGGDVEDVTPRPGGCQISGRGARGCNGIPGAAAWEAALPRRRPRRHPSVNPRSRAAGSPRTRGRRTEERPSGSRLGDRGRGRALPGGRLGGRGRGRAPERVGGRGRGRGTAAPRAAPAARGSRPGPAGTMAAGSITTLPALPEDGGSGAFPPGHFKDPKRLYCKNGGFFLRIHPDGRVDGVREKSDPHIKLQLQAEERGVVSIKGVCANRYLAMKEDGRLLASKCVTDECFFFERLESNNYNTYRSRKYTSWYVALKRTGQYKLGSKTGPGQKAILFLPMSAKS

`CCCC[C@H]1CN2[C@@H](CC[C@@H](C)[C@@H]2c2ccc(Br)cc2)C(=O)O1`: the composite z-score with Albumin (Bos taurus) was 0.738; in [2], -0.137; in experiment [3] it was -0.183; in experiment [4], 0.397; in experiment [5], 0.615; in experiment [6], 1.59. The composite z-score in the experiment with Sam68 (KHDRBS1) worked out at 1.29; in experiment [7] it was 0.549; in experiment [8], 0.764; in experiment [9], 0.256; in experiment [10], 1.17; in [11], 0.307. The composite z-score was found to be 0.831 in experiment [12]; 0.53 in experiment [13]; 0.198 in [14]; 0.326 in the experiment on Lefty1; 0.542 in experiment [16]. The composite Z-score in experiment [1] was 0.689 (inactive). The z-score in experiment [15] was 0.962; in [17], -2.12 (inactive).
In the case of `CCOC(=O)[C@H](CC(C)C)NC(=O)CCC1CC(OC(=O)NCc2ccc3c(c2)OCO3)CC2(CCCC(COC(=O)NCCc3ccc(Cl)cc3)O2)O1` (stereo not given in full), the composite z-score was 0.619 in the experiment with Albumin (Bos taurus); 0.0116 in [2]; -0.159 in experiment [3]; 0.232 in experiment [4]; 0.817 in experiment [5]; 0.127 in experiment [6]. In addition, the composite z-score in the experiment with Sam68 (KHDRBS1) is 1.11; in [7], 0.359; in [8], -0.0326; in experiment [9], 0.141; in experiment [10], 0.653; in experiment [11], 0.0146. In addition, the composite z-score in experiment [12] was -0.092; in experiment [13], 0.62; in experiment [14], 0.671; in the experiment on Lefty1, 1.14; in experiment [16] it was 0.669. Also, the composite Z-score in [1] is -0.232 (inactive). In addition, the z-score is 0.387 in experiment [15] and 0.621 (inactive) in experiment [17].
Take `CO[C@H]1C[C@@H]2C[C@H](O)CC(CC(=O)O[C@@H](C=CCC(C)C)C[C@@H]3CC[C@H](C)[C@@H](C1)O3)O2`: the composite z-score was 0.603 with Albumin (Bos taurus); 0.0824 in experiment [2]; -0.193 in [3]; 0.276 in experiment [4]; 1.12 in experiment [5]; -0.0223 in [6]. Moreover, the composite z-score turned out to be 1.3 with Sam68 (KHDRBS1); 0.629 in experiment [7]; 0.389 in [8]; 0.583 in [9]; 0.959 in experiment [10]; 0.122 in [11]. Further, the composite z-score in experiment [12] came out at 0.707; in experiment [13], 0.719; in experiment [14], 0.361; with Lefty1 it was 0.749; in experiment [16], 0.0954. Besides, in experiment [1], the composite Z-score is -0.349 (inactive). The z-score is -0.589 in [15] and -0.0042 (inactive) in experiment [17].
Consider `CC(CCC(=O)OC[C@H]1O[C@H](C#Cc2ccccc2)C=C[C@@H]1Oc1ccc(C)cc1)=NO[C@@H](C)c1cc(-c2c(C)cc(C)cc2C)no1`, for which the composite z-score is 0.363 in the experiment with Albumin (Bos taurus); -0.272 in experiment [2]; -0.14 in experiment [3]; -0.0955 in experiment [4]; 0.0007 in experiment [5]; 0.173 in experiment [6]. Moreover, the composite z-score with Sam68 (KHDRBS1) is -0.42; in experiment [7] it was -0.872; in [8], -0.214; in [9] it was 0.888; in experiment [10] it was -1.49; in experiment [11] it was -0.0556. Moreover, the composite z-score in experiment [12] is 0.709; in experiment [13] it was -0.921; in experiment [14], -0.977; in the experiment with Lefty1 it was -0.589; in experiment [16], 0.848. For the same compound, the composite Z-score in [1] was -0.61 (inactive). Besides, the z-score in experiment [15] is -0.00541; in experiment [17], 0.0957 (inactive).
With `CCOC(=O)CCN1C(=O)[C@H]2[C@H]3[C@H](O)[C@H](O)CC(=NOCC(C)C)[C@@H]3CC[C@H]2C1=O`, the composite z-score is -0.0235 with Albumin (Bos taurus); -0.0693 in experiment [2]; -0.186 in [3]; -0.52 in [4]; -0.934 in experiment [5]; -0.412 in experiment [6]. Further, the composite z-score is -0.0659 in the experiment with Sam68 (KHDRBS1); 1.45 in experiment [7]; -1.16 in experiment [8]; -0.957 in experiment [9]; -0.263 in experiment [10]; -0.286 in [11]. Further, the composite z-score in experiment [12] was -0.586; in [13], 0.91; in experiment [14], 1.14; with Lefty1 it was 0.929; in experiment [16], 0.0456. Moreover, in experiment [1], the composite Z-score was 0.544 (inactive). The z-score is -0.478 in experiment [15] and 0.826 (inactive) in [17].
With `CC[C@@H](c1ccccc1)n1c(=O)n2n(c1=O)[C@H]1[C@H](O)[C@@H]3O[C@@H]3C(=NOCc3ccccc3)[C@H]1CC2`, the composite z-score in the experiment with Albumin (Bos taurus) is 0.536; in [2], 0.0306; in experiment [3], -0.203; in [4], 0.178; in [5], 0.423; in [6], -0.502. Also, the composite z-score with Sam68 (KHDRBS1) is 0.0843; in experiment [7] it was 0.283; in experiment [8] it was 0.966; in [9], 0.274; in [10], 0.0875; in [11], -0.207. Also, the composite z-score in experiment [12] was 0.931; in experiment [13] it was 0.598; in experiment [14] it was 0.373; with Lefty1 it was 0.65; in [16], 0.676. In addition, the composite Z-score in experiment [1] was -0.558 (inactive). Besides, the z-score in experiment [15] was -1.14; in [17] it was 0.0145 (inactive).
